Bioassay records (PubChem BioAssay)
Hits are enriched below; roughly 2.5% of the tested compounds scored in any of these assays.
Mcl1 Bid PPI – Mcl-1/Bid interaction inhibition; 220,000 tested, 0.97% active; inhibition, % at 21.7 µM; TR-FRET Mcl-1/Bid-Dy647 peptide binding, 1536-well; Q07820;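 active means compounds that cut the binding signal by more than half at the single screening dose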;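 further: His-tagged Mcl-1 with europium anti-His antibody binding Bid BH3 peptide; 0% = Mcl-1 plus peptide wells and 100% = peptide-only wells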
Mcl-1 Bim block – disrupts Bim peptide binding to human Mcl-1 | inhibition, % at 10 µM | Q07820 | Bead-based flow cytometry, Bim peptide-Mcl-1 binding | 190,000 tested, 0.1% active; in the data active means inhibition above about 40%;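 further: 0% = no compound tracer wells and 100% = peptide blocker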
14-3-3 Bad PPI – disrupts binding of bovine 14-3-3 zeta to phospho-Bad peptide; P63103; TR-FRET 14-3-3zeta/Dy647-pBad peptide displacement, 1 h; inhibition, % at 21.7 µM; 220,000 tested, 0.71% active;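 active means inhibition above about 70%, limit read from the data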;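 further: 0% = full 14-3-3 plus peptide FRET controls and 100% = background without 14-3-3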
Target sequence (P63103 whole entry, looked up): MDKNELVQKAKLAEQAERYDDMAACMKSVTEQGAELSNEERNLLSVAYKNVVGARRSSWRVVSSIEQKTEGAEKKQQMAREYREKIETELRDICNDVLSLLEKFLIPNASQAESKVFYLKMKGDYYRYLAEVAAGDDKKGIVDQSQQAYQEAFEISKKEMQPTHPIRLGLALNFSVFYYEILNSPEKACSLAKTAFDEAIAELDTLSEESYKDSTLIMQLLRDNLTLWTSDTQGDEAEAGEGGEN
Mcl1 Noxa PPI – disrupts binding of human Mcl-1 to Noxa peptide; TR-FRET Mcl-1/Noxa peptide binding, 2 h; inhibition, % at 21.7 µM; 220,000 tested, 1.5% active; Q07820;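 active means compounds that cut the protein-peptide binding signal by more than 50% relative to plate controls in a single-dose test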;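 further: His-tagged Mcl-1 with rhodamine Noxa BH3 peptide and terbium anti-His antibody; 0% = Mcl-1 plus Noxa peptide wells and 100% = peptide-only wells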
MCL1-BIM inh – inhibitors of human MCL1 binding to BIM-BH3 peptide; GST-MCL1 / FITC-Bim-BH3 fluorescence polarization; inhibition, % at 10.9 µM; Q07820; 320,000 tested, 0.68% active;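 active means inhibition above the mean inhibition of all tested compounds plus 3 SD, set per campaign, cut at about 40% in these data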;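 further: 0% = DMSO wells and 100% = unlabeled Bim-BH3 peptide control; higher means more loss of mP so more displacement of Bim peptide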
The depositor's hits bear a star.

`COc1ccc(/C=N/Nc2ccc([N+](=O)[O-])cc2)cc1Cn1cc([N+](=O)[O-])cn1` gave Mcl1 Bid PPI 58*, Mcl-1 Bim block -4, 14-3-3 Bad PPI -12, Mcl1 Noxa PPI 72* and MCL1-BIM inh -81.
Screening CCN(CC)C(=O)C1CCCN(Cc2ccccc2C(F)(F)F)C1 (stereo not given) returned Mcl1 Bid PPI 35, Mcl-1 Bim block -7, 14-3-3 Bad PPI 71*, Mcl1 Noxa PPI 32 and MCL1-BIM inh -12.
`Cc1cccc(NC(=O)c2ccc(OCc3c(C)noc3C)cc2)c1` gave MCL1-BIM inh 9.
COc1ccc(CN(CCN2CCOCC2)C(=O)c2c(F)cccc2F)cc1OC was read as Mcl1 Bid PPI -11, Mcl-1 Bim block 0, 14-3-3 Bad PPI 80*, Mcl1 Noxa PPI 9 and MCL1-BIM inh -6.
Screening O=C(NCc1cccc(Cl)c1)c1cnccn1 returned Mcl1 Bid PPI -10, Mcl-1 Bim block -3, 14-3-3 Bad PPI -7, Mcl1 Noxa PPI 23 and MCL1-BIM inh 46*.
For NS(=O)(=O)c1ccc(NC(=O)c2ccc(-c3ccccc3)cc2)cc1 the results were Mcl1 Bid PPI 28, Mcl-1 Bim block 5, 14-3-3 Bad PPI 26 and Mcl1 Noxa PPI -63.
For COC(=O)CSc1nc(NC#N)nc(NC(C)(C)C)n1 the results were Mcl1 Bid PPI -11, 14-3-3 Bad PPI -6, Mcl1 Noxa PPI -14 and MCL1-BIM inh 4.
O=C(c1ccccc1)c1coc2ccc(O)c(Cl)c12 was read as Mcl1 Bid PPI -19, Mcl-1 Bim block 0, 14-3-3 Bad PPI 92*, Mcl1 Noxa PPI 13 and MCL1-BIM inh -7.
`CC1CCc2c(sc(Nc3nc4c(F)cccc4s3)c2C(N)=O)C1` (stereo not given) gave Mcl1 Bid PPI 43, Mcl-1 Bim block -3, 14-3-3 Bad PPI 3, Mcl1 Noxa PPI 101* and MCL1-BIM inh -61.
`CCCCOc1ccc(C(=O)NCCC(=O)NCCCC(=O)OCC)cc1` gave Mcl1 Bid PPI 94*, 14-3-3 Bad PPI 0, Mcl1 Noxa PPI 3 and MCL1-BIM inh 1.
For O=C(O)C(O)c1ccccc1 (stereo not given) the results were Mcl1 Bid PPI 8, Mcl-1 Bim block -1, 14-3-3 Bad PPI 5, Mcl1 Noxa PPI -13 and MCL1-BIM inh -3.
`COc1ccc(CCn2c(N)c(S(=O)(=O)c3cccs3)c3nc4ccccc4nc32)cc1OC` gave Mcl1 Bid PPI -40, Mcl-1 Bim block 7, 14-3-3 Bad PPI -9, Mcl1 Noxa PPI -8 and MCL1-BIM inh 0.
COc1cc(C)c2c(c1C=O)Oc1c(c(C)c(O)c3c1C(O)OC3=O)OC2=O (stereo not given) was read as Mcl1 Bid PPI 5, Mcl-1 Bim block 1, 14-3-3 Bad PPI 5, Mcl1 Noxa PPI -5 and MCL1-BIM inh 11.
For O=S(=O)(N/N=C\c1cccnc1)c1ccccc1 the results were Mcl1 Bid PPI -34, 14-3-3 Bad PPI 1, Mcl1 Noxa PPI 10 and MCL1-BIM inh -1.
For ClCC1=Nc2cccc3cccc(c23)N1 the results were Mcl1 Bid PPI -75, 14-3-3 Bad PPI 8, Mcl1 Noxa PPI 58* and MCL1-BIM inh 19.
Screening Cc1ccc(NC(=O)CSc2nc3ccccc3c(=O)n2CCCN2CCCCC2)cc1Cl returned Mcl1 Bid PPI -2, Mcl-1 Bim block 41*, 14-3-3 Bad PPI -4, Mcl1 Noxa PPI -12 and MCL1-BIM inh 2.
O=C1NC(=Nc2ccc3ccccc3c2)S/C1=C/c1ccco1 was read as Mcl1 Bid PPI -66, Mcl-1 Bim block 2, 14-3-3 Bad PPI -9, Mcl1 Noxa PPI 64* and MCL1-BIM inh 13.
Cc1cccc(N2CCN(Cc3ccoc3)CC2)c1C was read as Mcl1 Bid PPI 22, Mcl-1 Bim block 0, 14-3-3 Bad PPI 74*, Mcl1 Noxa PPI 36 and MCL1-BIM inh 3.
Screening Cc1ccc(NC(=O)NC(=O)CN2C(=O)NC3(CCCCCCC3)C2=O)c(C)c1 returned Mcl1 Bid PPI 1, Mcl-1 Bim block 0, 14-3-3 Bad PPI 71*, Mcl1 Noxa PPI 1 and MCL1-BIM inh -2.
Screening O=C(O)c1ccc(Oc2cccc([N+](=O)[O-])c2)cc1C(=O)O returned Mcl1 Bid PPI 10, Mcl-1 Bim block 0, 14-3-3 Bad PPI 74*, Mcl1 Noxa PPI 10 and MCL1-BIM inh 6.
`O=c1c(-c2cnn(-c3ccccc3)c2)coc2cc(O)ccc12` gave Mcl1 Bid PPI 4, Mcl-1 Bim block -6, 14-3-3 Bad PPI 46, Mcl1 Noxa PPI 57* and MCL1-BIM inh 3.
`O=C(CCNC(=O)c1ccccc1Cl)NCc1cccnc1` gave MCL1-BIM inh -18.
